# Source: ChEMBL document CHEMBL2218924, “A broad activity screen in support of a chemogenomic map for kinase signalling research and drug discovery” (Biochem J, 2013)
# Biological target: Macrophage-stimulating protein receptor (Homo sapiens) (UniProt Q04912)
# Conditions: at 1 µM
# Chain of Macrophage-stimulating protein receptor (Homo sapiens) (Q04912 25-304 limits assumed): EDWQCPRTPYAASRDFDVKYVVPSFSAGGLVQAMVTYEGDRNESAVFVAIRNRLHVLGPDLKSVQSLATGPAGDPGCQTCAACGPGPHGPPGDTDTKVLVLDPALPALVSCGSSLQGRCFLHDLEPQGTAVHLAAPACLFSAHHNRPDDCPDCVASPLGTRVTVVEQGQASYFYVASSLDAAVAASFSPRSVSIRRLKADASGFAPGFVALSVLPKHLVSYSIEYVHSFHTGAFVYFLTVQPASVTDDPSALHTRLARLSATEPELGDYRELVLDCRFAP
# Chain of Macrophage-stimulating protein receptor (Homo sapiens) (Q04912 310-1400 limits assumed): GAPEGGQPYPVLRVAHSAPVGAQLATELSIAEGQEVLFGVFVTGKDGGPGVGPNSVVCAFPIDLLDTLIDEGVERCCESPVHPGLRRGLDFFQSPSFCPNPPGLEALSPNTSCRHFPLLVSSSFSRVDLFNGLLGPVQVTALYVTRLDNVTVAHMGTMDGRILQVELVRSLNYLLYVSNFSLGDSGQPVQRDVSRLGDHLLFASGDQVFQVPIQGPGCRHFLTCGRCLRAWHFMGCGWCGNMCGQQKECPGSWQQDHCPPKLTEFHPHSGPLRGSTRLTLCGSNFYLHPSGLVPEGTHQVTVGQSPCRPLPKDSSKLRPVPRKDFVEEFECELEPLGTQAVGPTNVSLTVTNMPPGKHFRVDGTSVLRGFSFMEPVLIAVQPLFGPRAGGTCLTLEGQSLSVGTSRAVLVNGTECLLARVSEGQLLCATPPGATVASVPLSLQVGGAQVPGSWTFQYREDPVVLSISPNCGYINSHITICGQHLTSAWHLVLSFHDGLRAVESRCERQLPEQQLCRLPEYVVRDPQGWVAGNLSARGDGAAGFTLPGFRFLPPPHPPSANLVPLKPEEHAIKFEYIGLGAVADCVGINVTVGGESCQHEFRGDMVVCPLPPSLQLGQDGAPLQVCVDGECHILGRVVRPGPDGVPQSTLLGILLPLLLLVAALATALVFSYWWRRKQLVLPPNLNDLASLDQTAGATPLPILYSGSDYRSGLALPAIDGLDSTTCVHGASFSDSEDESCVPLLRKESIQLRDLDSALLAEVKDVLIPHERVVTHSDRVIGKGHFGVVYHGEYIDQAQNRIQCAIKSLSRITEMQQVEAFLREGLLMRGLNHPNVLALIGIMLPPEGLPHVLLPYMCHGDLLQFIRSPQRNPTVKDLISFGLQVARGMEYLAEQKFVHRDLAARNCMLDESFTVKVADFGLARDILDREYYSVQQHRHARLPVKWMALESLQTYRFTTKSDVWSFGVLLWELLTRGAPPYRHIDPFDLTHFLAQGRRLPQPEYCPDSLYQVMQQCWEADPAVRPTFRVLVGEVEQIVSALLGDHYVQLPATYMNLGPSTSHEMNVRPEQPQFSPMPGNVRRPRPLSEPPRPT
row,SMILES,residual activity [%]
1,COc1cc2nccc(Oc3ccc(NC(=O)Nc4cc(C)on4)c(Cl)c3)c2cc1OC,31
2,O=c1c(-c2ccc(F)cc2)c(-c2ccncc2)[nH]n1-c1ccc(Cl)cc1,78
3,O=C1Cc2c([nH]c3ccc([N+](=O)[O-])cc23)-c2ccccc2N1,100
4,O=C(O)/C=C/c1cc(Br)c(Br)c(Br)c1Br,56
5,NC(=O)c1ccc(-c2nc(-c3ccc4c(c3)OCCO4)c(-c3ccccn3)[nH]2)cc1,94
6,COc1ccc2c(c1)c(C1=C(c3c[nH]c4ccccc34)C(=O)NC1=O)cn2CCCN(C)C,77
7,O=C1Cc2c([nH]c3ccc(Br)cc23)-c2ccccc2N1,72
8,O=C1Nc2ccccc2/C1=C\c1c(Cl)[nH]c2ccccc12,86
9,O=C(c1ccccc1)c1ccc(N2CCOCC2)cc1O,90
10,O=c1cc(N2CCNCC2)oc2c(-c3ccccc3)cccc12,76
11,N#Cc1c(NC(=O)c2cccc3ccccc23)sc2c1CCCC2,74
12,N#C/C(=C1/Nc2ccccc2S1)c1ccnc(NCCc2cccnc2)n1,84
13,CN(C)S(=O)(=O)c1ccc2c(c1)/C(=C/c1cc3c([nH]1)CCCC3)C(=O)N2,64
14,O=C1NC(=O)C(c2cn(CCCO)c3ncccc23)=C1c1cnccn1,66

# Biological target: Macrophage-stimulating protein receptor (Homo sapiens) (UniProt Q04912)
# Conditions: at 10 µM
row,SMILES,residual activity [%]
1,COc1cc2nccc(Oc3ccc(NC(=O)Nc4cc(C)on4)c(Cl)c3)c2cc1OC,3
2,O=c1c(-c2ccc(F)cc2)c(-c2ccncc2)[nH]n1-c1ccc(Cl)cc1,80
3,COc1cc2c(cc1OC)-c1n[nH]c(Nc3cccc(F)c3)c1C2,68
4,O=C1Cc2c([nH]c3ccc([N+](=O)[O-])cc23)-c2ccccc2N1,108
5,O=C(O)/C=C/c1cc(Br)c(Br)c(Br)c1Br,43
6,NC(=O)c1ccc(-c2nc(-c3ccc4c(c3)OCCO4)c(-c3ccccn3)[nH]2)cc1,86
7,COc1ccc2c(c1)c(C1=C(c3c[nH]c4ccccc34)C(=O)NC1=O)cn2CCCN(C)C,56
8,O=C1Cc2c([nH]c3ccc(Br)cc23)-c2ccccc2N1,77
9,COc1ccc(COc2ccc(Cc3cnc(N)nc3N)cc2OC)cc1,62
10,O=C(c1ccccc1)c1ccc(N2CCOCC2)cc1O,99
11,COc1ccc(-c2cnc3c(-c4ccsc4)cnn3c2)cc1,87
12,CC(C)N(CCC(=O)c1ccc2ccccc2c1)Cc1ccccc1,67
13,CCN(CC)CCNC(=O)c1c(C)[nH]c(/C=C2\C(=O)Nc3ccc(Cl)cc32)c1C,40
14,O=c1cc(N2CCNCC2)oc2c(-c3ccccc3)cccc12,58
15,O=C1NC(=O)C(c2c[nH]c3ccccc23)=C1c1c[nH]c2ccccc12,70
16,N#Cc1c(NC(=O)c2cccc3ccccc23)sc2c1CCCC2,65
17,N#C/C(=C1/Nc2ccccc2S1)c1ccnc(NCCc2cccnc2)n1,46
18,CN(C)S(=O)(=O)c1ccc2c(c1)/C(=C/c1cc3c([nH]1)CCCC3)C(=O)N2,83
19,O=C1NC(=O)C(c2cn(CCCO)c3ncccc23)=C1c1cnccn1,58
